Assay results published in PubChem BioAssay (NCI).
The panel holds about 83,000 compounds, 20% with a hit somewhere; the sample as a whole holds those more often.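 Values shown are percent growth following 48 h exposure of cells in 96-well plates to a single concentration of compound; below 10 was considered active.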 Calls of active or inactive are those of the source.

What follows are compounds tested on HL-60(TB) leukemia (assay: NCI-60 one-dose screen, 48 h (100 = growth as untreated, 0 = no growth, -100 = all killed)). Conditions: 10 µM unless noted.
`CC/C=C\C[C@H](O)C/C=C1/C(=O)C(Cl)=C[C@@H]1C/C=C\CCCC(=O)OC` was tested, and the growth was -2.33% (active). `CCOC(=O)c1cc(C(=O)c2cc(OC)cc(OC)c2)n2ccc3ccccc3c12` was tested, and the growth was 103% (inactive). `COc1ccccc1/C=C/C1=C(C)CCC(c2ccccc2OC)C1C` (stereo not given) was tested, and the growth was -41.1% (active). For `CCN1C(=O)N(CC)C2C1NN=c1s/c(=C\c3ccc(C(F)(F)F)cc3)c(=O)n12` (stereo not given), the growth was -49.2% (active). `NNC(=O)NO` was tested, and the growth was 94.4% (inactive). `Oc1ccc(-c2nc(-c3ccc4oc5ccc(-c6[nH]c(-c7ccc(O)cc7)nc6-c6ccccc6)cc5c4c3)c(-c3ccccc3)[nH]2)cc1` was tested, and the growth was 39.9% (inactive). `O=C1C2=C(CCN(Cc3ccccc3)C2)N2CCN=C2N1Cc1ccc(C(F)(F)F)cc1` was tested, and the growth was 20.4% (inactive). With `Cc1ccc(S(=O)(=O)c2c(COC(=O)c3cccc(C)c3)c(-c3ccccc3)nn2C)cc1` the growth was 30.2% (inactive). In the case of `COC12C=C/C(=C(/C(=O)OCc3csc(SC)n3)C(=O)CCCCCCCCC3(OC)C=C/C(=C(/C(=O)OCc4cnc(SC)s4)C(=O)CCCCCCCC1)O3)O2` (stereo not given), the growth is reported as 6.46% (active). `Cc1c(-c2ccc(-c3ccccc3F)cc2)nc2ccc(F)cc2c1C(=O)O` was tested, and the growth was 5.22% (active). In the case of `O=c1cc(-c2ccccc2)[nH]n1-c1nc2ccccc2[nH]1`, the growth is reported as 11% (inactive). With `O=C(CCN1C(=O)c2ccccc2C1=O)Nc1ccc(Cl)cc1` the growth was 105% (inactive). With `O=C1/C(=C/c2ccccc2)CN(C(=O)C(Cl)Cl)C/C1=C\c1ccccc1` the growth was -15.3% (active). `O=C(Nc1nc2ccc(OC(F)(F)F)cc2s1)c1ccc(F)cc1` was tested, and the growth was 14.3% (inactive). For `Cc1nc(Sc2nc3ccc([N+](=O)[O-])cc3s2)sc1C`, the growth was -41.7% (active). For `COc1cc(C(=O)Nc2ccc(-c3nc4ccccc4[nH]3)cc2)cc(OC)c1OC`, the growth was 41.9% (inactive). `COc1cc2ccnc(C=O)c2cc1OC` was tested, and the growth was -27.4% (active). In the case of `CC(=O)CCC(=O)OCc1cc(=O)c(O)co1`, the growth is reported as 95% (inactive). With `COC(=O)N/N=C/c1coc2ccc(Cl)cc2c1=O` the growth was 105% (inactive). `N#Cc1ccccc1-c1ccc(CN2C(=O)S/C(=C\c3ccc(Br)cc3)C2=O)cc1` was tested, and the growth was 96.2% (inactive). With `O=C1OC2C(I)C3CC2C1C3c1ccccc1` (stereo not given) the growth was 85.7% (inactive). With `COc1ccc(C(=O)OC2C(OC3C(O)COC(O[C@H]4C[C@H]5[C@@H]6CC=C7C[C@@H](O)CC[C@]7(C)[C@H]6CC[C@]5(C)[C@H]4[C@H](C)C(=O)CCC(C)C)C3OC(N)=O)OCC(O)C2O)cc1` (stereo not given in full) the growth was -36.9% (active). For `Cc1ccc(S(=O)(=O)CCCl)cc1`, the growth was 91.7% (inactive). For `N=C(N)c1ccc(-c2ccc(-c3ccc(Cl)cn3)s2)cc1`, the growth was -45.8% (active). For `Cn1c(=O)c(F)c(Nc2ccc(I)cc2F)c2c(=O)n(C[C@@H](O)CO)cnc21`, the growth was 15.8% (inactive). With `Cc1ccc(-n2c(C)nn3c(=O)c4c5c(sc4nc23)CN(C)CC5)cc1` the growth was 96.7% (inactive). In the case of `CCN(CC)c1ccc(/C=C2\Oc3ccc(O)c(I)c3C2=O)cc1`, the growth is reported as 18.5% (inactive). `COC(=O)C(Cc1cn(C(C)=O)c2ccccc12)P(=O)(OC)OC` (stereo not given) was tested, and the growth was 97.5% (inactive). With `Ic1ccc(OCCCCn2ccnc2)cc1` the growth was 3.58% (active). With `Nc1ccc2ccc(N)cc2c1` the growth was 97.4% (inactive). For `COC(=O)C[C@@H]1CC=CC(=O)/C1=C(O)/C=C/c1ccccc1`, the growth was -10.7% (active). With `CC(C)COC(=O)NC(C)(C)C` the growth was 85.2% (inactive). With `O=C1c2c(O)cc(O)cc2OC(c2ccc(O)c(O)c2)C1O` (stereo not given) the growth was 110% (inactive). In the case of `Clc1ncnc2nc[nH]c12`, the growth is reported as 101% (inactive). With `COc1ccc2cc(-c3ccc(-c4ccc(C(=N)N)s4)s3)ccc2c1` the growth was 36.5% (inactive). `COc1cc(N=Nc2cc(S(=O)(=O)O)cc3cc(S(=O)(=O)O)cc(O)c23)c(C)cc1N=Nc1c(S(=O)(=O)O)cc2cc(Nc3ccccc3)ccc2c1O` was tested, and the growth was 93.6% (inactive). In the case of `O=C(C(=O)c1cc(Br)ccc1O)c1cc(Br)ccc1O`, the growth is reported as 27.4% (inactive). For `Cc1ccccc1CCO`, the growth was 100% (inactive). In the case of `O=C(CSc1ccc(Cl)cc1)Nc1ccc(-c2nc3ccccc3s2)c(Cl)c1`, the growth is reported as 63.4% (inactive). In the case of `COc1ccc(C(=O)/C=C/c2ccc(Cl)cc2)cc1S(N)(=O)=O`, the growth is reported as -3.41% (active).
